# This is part of a sample that, as a whole, favours compounds with a hit. Of some 83,000 tested, about 20% had one in any assay.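 Single-concentration screen, 48 h exposure, 96-well plates. Endpoint: percent growth. Below 10 = active.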 A number with no mark means an inactive call. The source made the active and inactive calls.
# Tested on: LOX IMVI melanoma
# Test: NCI-60 one-dose screen, 48 h (100 = growth as untreated, 0 = no growth, -100 = all killed)
# Conditions: 10 µM unless noted
# Method: Growth inhibition of the LOX IMVI human tumor cell line is measured as a screen for anti-cancer activity. Cells are grown in 96 well plates and exposed to the test compound for 48 hours. Compounds are tested at a single concentration, which is 10^-5 M for most compounds. The reported endpoint is percent growth (GI% or GIPRCNT), where numbers from 0 - 100% represent growth inhibition, and numbers from -100% - 0 represent cell death. For example, a value of 40 represents 60% growth inhibition. A value of 0 means no net growth occurred over the course of the experiment. A value of -40 indicates 40% of cells at the beginning of the experiment died by the end of the experiment. A value of -100 means all cells are dead at the end of the experiment.
# NCI-60 Human Tumor Cell Lines Screen was performed using the standard one-dose NCI protocol, which is described in more detail at https://dtp.cancer.gov/discovery_development/nci-60/default.htm.
# Compounds with GIPRCNT values below 10 were considered active. Activity score was based on GIPRCNT using the following formula: […]
# Score is 0 for GIPRCNT values of 100 or above, 50 for GIPRCNT values of 0, and 100 for GIPRCNT values of -100.
row,SMILES,growth
1,COc1ccc2[nH]cc(/C=N/Nc3ccnc4cc(Cl)ccc34)c2c1,-92.7% (active)
2,Fc1cccc(Cl)c1/C=N/Nc1nc(N/N=C/c2c(F)cccc2Cl)nc(N2CCCCC2)n1,19.6%
3,Brc1cccc(-c2cc(-c3ccc4c(c3)OC=CO4)[nH]n2)c1,45.6%
4,COc1ccc(C(=NNS(=O)(=O)c2ccc(C)cc2)c2ccccc2)cc1OC,106%
5,Cc1cc(NS(=O)(=O)c2ccc(NC(=O)CSc3nc4ccccc4c(=O)n3-c3ccccc3)cc2)no1,94.1%
6,CCCCCN1C(=O)/C(=c2\sc3n(c2=O)C2C(NN=3)N(CC)C(=O)N2CC)c2cccc(C)c21 (stereo not given),37.9%
7,O=C(CSc1nnc(-c2ccc(Cl)cc2)n1-c1ccccc1)Nc1ccccc1Cl,15%
8,C1=CC(c2nn3c(-c4ccccc4)nnc3s2)=Cc2ccccc2O1,-24.4% (active)
9,CC(C)(O)c1cncc(-c2ccc3ncc(C#N)c(N4CCc5cc(F)c(Cl)cc54)c3c2)c1,5.41% (active)
10,CC/C(=C(/c1ccc(Cl)cc1)c1ccc(OCCN)cc1)c1ccccc1,27.8%
11,CC1=C(C)C(=O)C(Nc2ccc(C)cc2)=C(Br)C1=O,29.9%
12,COc1ccc(N2CCN(C3=C(Cl)C(=O)c4ncccc4C3=O)CC2)cc1,21%
13,COC(=O)c1ccc(NC2=C(Cl)C(=O)c3nc(C)ccc3C2=O)cc1,45.1%
14,N#Cc1cnc2ccc(-c3cnc4n[nH]nc4c3)cc2c1N1CCc2cc(F)c(Cl)cc21,10.1%
15,O=C(/C=C/c1cc(Cl)ccc1Cl)Nc1ncc(Cc2ccc(Cl)cc2)s1,-37.3% (active)
16,NCCNC(=O)c1cccc(COc2ccccc2NC(=O)c2cc(Br)c(Br)[nH]2)c1,-30.8% (active)
17,COc1ccc(-c2c3c(cn2Cc2cccc(OC)c2)-c2oncc2CCC3)cc1,95.2%
18,CCS(=O)(=O)Nc1ccc(C(=O)CC2(O)C(=O)Nc3ccccc32)cc1 (stereo not given),94.6%
19,CCOC(=O)c1c(N)c(C#N)cn1Cc1ccc(Cl)cc1Cl,78.8%
20,COc1ccc(CC(C)=C(c2ccc(OCCN3CCCC3)cc2)c2ccc(OCCN3CCCC3)cc2)cc1,-86.6% (active)

row,SMILES,growth
1,CSc1ccc(/C(=N/N=C(N)N)c2ccc(F)cc2)cc1,5.46% (active)
2,CC(Nc1ncnc2ccc(-c3cnc(N)nc3)cc12)c1ccccc1 (stereo not given),23.8%
3,Clc1cccc(/C=N/Nc2nc(N/N=C/c3cccc(Cl)c3)nc(N3CCOCC3)n2)c1,32.6%
4,CC1(C)CC[C@]2(C(=O)NCCCCCCN(CCCN)CCCN)CC[C@]3(C)C(=CC[C@@H]4[C@@]5(C)CC[C@H](O)C(C)(C)[C@@H]5CC[C@]43C)[C@@H]2C1,98.1%
5,Nc1ccc(Nc2ncnc3sc4c(c23)CCN(Cc2ccccc2)C4)cc1,101%
6,C#Cc1nc(/C=C\CCCCCCC(=O)NO)cs1,-82% (active)
7,CC1(C)CC[C@]23CC[C@]4(C)[C@H](CC[C@@H]5[C@@]6(C)CC[C@H](N)C(C)(C)[C@@H]6CC[C@]54C)[C@H]2[C@H]1OC3,-74.2% (active)
8,NNc1nnc2nc(Nc3ccccc3)nc(Nc3ccc(S(N)(=O)=O)cc3)n12,97.3%
9,O=c1nc(Nc2ccc([N+](=O)[O-])cc2O)sc2ccccc12,41.2%
10,CNC(=O)c1cc(N2CCc3cc(NC(=O)Nc4ccc(N5CCOCC5)c(C(F)(F)F)c4)ccc32)ccn1,12.5%
11,CC(C)(C)c1cc(NC(=O)Nc2ccc(-c3cn4c5c(sc4n3)CCc3cn(CCCN4CCCCC4)cc3-5)cc2)no1,-96.2% (active)
12,O=C(/C=C/c1ccc(Cl)c(Cl)c1)Nc1ncc(Cc2ccc(Cl)c(Cl)c2)s1,23.3%
13,Brc1ccc(-c2cc(-c3ccc4c(c3)OC=CO4)n[nH]2)s1,89.9%
14,COc1cc(/C=C2/C(=O)Nc3ccc(Cl)cc32)ccc1OCc1ccc(Cl)cc1,68.3%
15,CN1CCN(c2ccc(Nc3nc(NCCCNS(=O)(=O)c4ccc(F)cc4)c4sccc4n3)cc2)CC1,-5.7% (active)
16,N#Cc1c(-c2cccs2)cc(-c2cnccn2)nc1SCC(=O)N/N=C/c1ccncc1,101%
17,NC(=O)n1c(=O)n(-c2cccc(C(F)(F)F)c2)c(=O)c2cc(-c3ccc(F)cc3F)ccc21,-28.3% (active)
18,CC(=O)OC[C@@]12Oc3c(cccc3-c3ccc(O)c4c3O[C@]3(COC(C)=O)C(=C4O)C(=O)C[C@H](C)[C@@H]3OC(C)=O)C(O)=C1C(=O)C[C@H](C)[C@@H]2OC(C)=O,-66.1% (active)
19,Nc1cc(C(=O)N/N=C\c2ccc(OC(F)F)c(OC3CCCC3)c2)nn1CC(O)c1ccccc1 (stereo not given),99.1%
20,CCN(CC)c1ccc(/C=N/NC(=O)c2ccc(NS(C)(=O)=O)cc2)c(O)c1,0.336% (active)

# Reference: PubChem BioAssay (NCI)
